# Screens deposited in PubChem BioAssay by National Center for Advancing Translational Sciences (NCATS).
# Shown are actives, neighbours in structure and some others; about 19% of the full set was active somewhere.
# Cycloheximide cs = counter-screen hit for Shiga toxin inhibitors, cycloheximide | cell reporter, cycloheximide protein synthesis inhibition counterscreen | max response, % | 300,000 tested, 12% active | AID 2314; in the data active = max response mostly above about 13%, no sharp cut-off; inactive = mostly below about 14%; note: read at 38.3 µM for the half of the compounds with a filed dose; 0% is about no effect
# Pf growth 48h = inhibits P. falciparum growth in the first generation, 48 h. P. falciparum luciferase growth in erythrocytes, 48 h. Potency, µM (series often up to 28.7 µM), without a hit: top-dose activity change, negative = inhibition, hits mostly inhibitors. 310,000 tested, 5.9% active. AID 504832; note: potency is the fitted concentration of half-maximal effect; % is set by controls: 0 for no effect and ±100 for the full control effect
#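 Luciferase-expressing P. falciparum in infected erythrocytes (2% hematocrit, 0.1% parasitemia final) in RPMI 1640/0.5% Albumax were exposed to compound for 48 hours at 37 C, 5% CO2; growth read as luminescence.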
# Shiga toxin inh = inhibitors of Shiga toxin in Vero cells | Vero cells, Shiga toxin protein synthesis inhibition reporter | 290,000 tested, 9.2% active | inhibition, % at 38.7 µM; in the data active = inhibition mostly above about 28%, no sharp cut-off; inactive = mostly below about 43%; note: 0% is about no effect
# SARS PLP yeast = SARS-CoV PLP inhibition in yeast; S. cerevisiae expressing SARS-CoV PLpro, growth rescue; Potency, µM (titrated, usually from 32.9 µM), for inactives: top-dose activity, positive = growth rescue, actives largely listed as activators; 330,000 tested, 0.19% active; calls by dose curve; note: potency is the fitted concentration of half-maximal effect; 0% is about no effect; nearly all actives have a fitted effect of over 55% in size
# AMA1 RON2 block = disrupts binding of P. falciparum AMA1 to RON2; AlphaScreen AMA1-biotinylated RON2 peptide binding; Potency, µM (doses to about 58.2 µM), for the others: at the top dose activity change, negative = inhibition, usual class: inhibitors; 360,000 tested, 0.2% active; AID 720542;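 note: potency is the fitted concentration of half-maximal effect; 0% = vehicle wells and -100% = peptide control; nearly all actives have a fitted effect of over 45% in size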
#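 AMA1 (3D7) with his tag at 25 nM final met compounds first, then biotinylated RON2 peptide at 25 nM; detection used donor plus acceptor beads, 10 µg/mL apiece, read by AlphaScreen after 30 min at room temperature.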
# Pf growth 96h = P. falciparum growth inhibition at 96 hour, primary screen for plastid delayed-death inhibitors. P. falciparum luciferase reporter growth, 96 h. Potency, µM (top dose mostly 28.7 µM), inactives show at the highest dose activity change, negative = inhibition, most hits filed as inhibitors. 320,000 tested, 6.9% active. AID 504834; note: potency is the fitted concentration of half-maximal effect; % is set by controls: 0 for no effect and ±100 for the full control effect
#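 P. falciparum expressing integrated firefly luciferase grown in erythrocytes (2% hematocrit, 0.05% parasitemia final) with compounds for 96 hours at 37 C, 5% CO2. Growth inhibition read as loss of luminescence after adding luciferase detection reagent.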
# * marks the source's active call; other numbers are inactive results; i = inactive; ? = inconclusive; . = no result shown; [ ] = dose if it differs, or a comment. Unless noted, calls come from the whole dose curve; as a rule, active = well fitted curve in the direction sought with a large enough effect; inconclusive = small, poorly fitted or top-dose-only effect, or another doubt; inactive = no such curve, though single readings can be large; an effect the other way counts as inactive or inconclusive.
SMILES,Cycloheximide cs,Pf growth 48h,Shiga toxin inh,SARS PLP yeast,AMA1 RON2 block,Pf growth 96h
CC1CCCCN1CCCNc1ccc(C(CC(N)=O)NC(=O)Cc2ccc(Cl)cc2)cc1[N+](=O)[O-] (centres undefined),1,38%,-7,0%,1%,33%
Cn1ccnc1-c1nnn(-c2ccc(Cl)c(Cl)c2)n1,.,.,.,.,17%,.
CCN1C(=O)[C@@H]2[C@@H](c3ccc(-c4ccc(F)cc4)c(OC)c3)N3CCC[C@@]3(C(=O)OC)[C@@H]2C1=O,.,.,.,-5%,-27%,.
O=C(Nc1ccc(Cl)cc1C(=O)Nc1ccccn1)c1ccco1,2,0%,12,-5%,102%,2%
CCOC(=O)c1[nH]c(C)c(C(=O)Nc2ccc(C)c(F)c2)c1C,0,-11%,1,2%,1%,61%
COC(=O)c1ccc(NC(=O)CSc2nccn2CCc2ccccc2)cc1,44*,66%,88,5%,2%,.
COc1ccc(CN2C(=O)c3ccc(C(=O)O)cc3C2=O)cc1,-3,.,4,0%,-1%,9.3µM*
CCc1ccc(NC(=O)c2cc(C)on2)cc1,28*,181%,51*,-4%,-5%,-14%
CN(C)CCC(=O)c1cccc(Br)c1,11,0%,8,-4%,-1%,-5%[5.75 µM]
Cc1[nH]c2ccccc2c1CCN(Cc1cccnc1)C(=S)NC(C)(C)C,-2,11%[0.00184 µM],-8,1%,-3%,13µM*
CC(C)(C)OC(=O)NCc1ccc(NC(=O)c2nc[nH]c2C(=O)NCCCCNC(=O)c2[nH]cnc2C(=O)Nc2ccc(CNC(=O)OC(C)(C)C)cc2)cc1,.,.,.,0%,88%,.
O=C(COc1ccccc1)NC(=S)N1CCc2ccccc21,40*,38%,38*,-25%,26%,90%
Clc1cc(CSc2ccccc2)nc(-c2ccccc2)n1,22*,0%,33,2%,110%,8%
CCc1ccc(NC(=O)c2cccc(C(=O)Nc3ccc(CC)cc3)n2)cc1,13,?,42,4%,-2%,?
Cc1cc(C)n(Cc2ccccc2)c(=O)c1S(=O)(=O)c1ccccc1,-2,-4%,-14,-1%,3%,6%
C=CCNc1ncnc2c1cnn2-c1ccc(C)cc1C,25*,29%,67*,-7%,-2%,6%
O=C(CSc1nnc(Cc2cc(=O)[nH]c(=O)[nH]2)n1-c1ccc(F)cc1)N1CCCCC1,-3,.,21,-5%,27%,7.4µM*
Fc1cccc(Cl)c1CNCCCSc1ncccn1,4,-11%,12,14%,-4%,13µM*
COc1ccc(-c2oc(=O)c3cc(OC)c(OC)cc3c2/C=C/c2cccc([N+](=O)[O-])c2)cc1,.,-25%,.,-1%,-8%,?
O=C(Cc1ccc(Br)cc1)OCC(=O)c1ccc[nH]1,.,.,.,-3%,9%,.
CCSc1nnc(NC(=O)C2CC(=O)N(Cc3ccccc3)C2)s1 (centres undefined),10,-29%,-10,-1%,3%,?
O=S(=O)(c1ccccc1)N(CC1CO1)c1cccc2ccccc12 (centres undefined),5,12µM*,13,1%,-3%,?
Cc1cccc(NC(=S)NNC(=O)c2sccc2C)c1,25*,141%,107,3%,79%,.
Cc1ccsc1/C=N/Nc1ncnc2nc[nH]c12,42*,185%,85*,0%,68%,234%
CC(=O)c1ccc(S(=O)(=O)NCc2ccc(C(=O)NCC(c3ccccc3)N(C)C)cc2)cc1 (centres undefined),7,13µM*,21,-4%,-3%,?
SMILES,Cycloheximide cs,Pf growth 48h,Shiga toxin inh,SARS PLP yeast,AMA1 RON2 block,Pf growth 96h
CC1CCN(S(=O)(=O)c2ccc(C(=O)Nc3nnc(C4CC4)o3)cc2)CC1,-2,?,-10,13%,57%,?
CCCC1=Nc2cc(C(=O)NCCCOCC)ccc2Sc2ccccc21,-3,?,-34,-4%,-3%,13µM*
Cc1cccc(N2CCN(C(=O)COc3noc4nc(C)cc(C)c34)CC2C)c1 (centres undefined),.,.,.,.,-4%,.
Cc1ccc(S(=O)(=O)c2nc(-c3ccccc3)oc2N2CCC(C(N)=O)CC2)cc1,-2,?,11,1%,-8%,13µM*
COc1ccc2c(c1)[nH]c1c(N3CCN(Cc4ccc5c(c4)OCO5)CC3)ncnc12,-2,2.6µM*,-12,-2%,-24%,?
CCOc1ccc(NC(=S)NCc2cccnc2)cc1,7,46%,5,0%,0%,6%
C=CC[C@H](CC(=O)N(CCO)Cc1ccccc1)C(=O)N[C@H](COC(=O)[C@@H](CC=C)CC(=O)OC(C)(C)C)Cc1c[nH]c2ccccc12,.,.,.,5%,-5%,.
O=c1[nH]c(CN2CCN(c3ccccc3O)CC2)nc2scc(-c3ccccc3Cl)c12,-3,5.2µM*,20,-2%,92%,9.3µM*
COc1ccc(C(C)(O)c2nc(-c3ccc(S(C)(=O)=O)cc3)cs2)cc1 (centres undefined),.,.,.,.,-8%,.
Cc1ccc(NC(=S)N2CCCC(c3nc4ccc(C)cc4[nH]3)C2)c(C)c1 (centres undefined),10*,34%,6,-5%,5%,4%
O=C(CSc1nccc(=O)[nH]1)c1cc2ccccc2o1,34*,25%,47*,24%,22%,14%
CN1CCc2c(sc(NC(=O)c3ccc(S(=O)(=O)N4CCCC4)cc3)c2C(N)=O)C1,-2,?,-28,1%,4%,?
CC(C)NC(=O)NC1C2CC3CC(C2)CC1C3 (centres undefined),1,?,-1,-18%,2%,10µM*
O=C(Nc1ccccn1)C(=O)Nc1ccccn1,30*,329%,39*,-1%,-2%,197%
CC(C)CC(=O)NC(NCC1CCCO1)C(Cl)(Cl)Cl (centres undefined),4,0%,-6,1%,1%,-8%
COc1ccccc1C(=O)NNC(=O)c1ccccc1F,47*,192%,58*,-35%,44%,-7%
COc1cc(NC(=O)Cn2cnc(S(=O)(=O)N3CCc4ccccc43)c2)cc(OC)c1OC,10,?,12,0%,-6%,5%
COc1ccc2c(c1OC)C(=O)N(c1cccc(/C=C/C(=O)O)c1)C2,-4,-15%[0.00184 µM],-4,1%,0%,-16%
CN(C(=O)c1cccc(COc2ccc(Cl)cc2Cl)c1)c1ccccc1,171*,109%,185*,.,23%,?
O=C(OCC(=O)N1CCC(Cc2ccccc2)CC1)c1cc(Br)ccc1O,.,.,.,6%,-7%,.
Cc1cc(N2CCC(C(=O)N3CCN(c4cccc(C)c4C)CC3)CC2)n2ncnc2n1,-2,2.3µM*,-22,3%,-1%,.
COc1cc(CC(=O)N2CCN(S(=O)(=O)c3ccc(C)cc3)CC2)cc(OC)c1OC,.,.,.,5%,-1%,.
CN1C(=O)c2ccc(NC(=O)c3cccc(N4C(=O)CCC4=O)c3)cc2C1=O,-1,34%,24,-1%,15%,-7%
O=C(Nc1ccc(C(F)(F)F)cn1)Nc1cccs1,26*,35%,35*,1%,29%,51%
Nc1ncnc2c1cnn2C1CCCCC1,3,73%,4,0%,-1%,?
CCOc1ccc2nc(NC(=O)CN3CCN(CC)CC3)sc2c1,12,-2%,17,0%,-4%,-24%
Oc1ccc2ccccc2c1C=NC1CCCCC1,24,?,28,-6%,0%,?
